Assay results published in ChEMBL document CHEMBL1157539, “Thousands of chemical starting points for antimalarial lead identification” (Nature, 2010).

How the values were obtained:
Type in all cases: functional
Plasmodium falciparum [1] = experiment: GSK_TCMDC: Inhibition of Plasmodium falciparum 3D7 in whole red blood cells, using parasite LDH activity as an index of growth. Test compounds present at 2uM
Plasmodium falciparum [2] = experiment: GSK_TCMDC: Inhibition of Plasmodium falciparum Dd2 in whole red blood cells, using parasite LDH activity as an index of growth. Test compounds present at 2uM
HepG2 = experiment: GSK_TCMDC: Percent inhibition of human HepG2 cell line. Test compounds present at 10uM.

SMILES | Inhibition (Plasmodium falciparum [1]) | Inhibition (Plasmodium falciparum [2]) | Inhibition (HepG2)
CS(=O)(=O)CCNCc1nc(-c2ccc3c(Nc4ccc(F)c(O)c4)ccnc3c2)cs1 | 95% | 84% | 0%
Clc1cccc(CNc2nc(NCCc3c[nH]cn3)nc(NC3CCCCC3)n2)c1 | 98% | 0% | 17%
Cc1ccc2[nH]c(-c3cc(-c4ccc(OCc5ccccc5)cc4)cnc3N)nc2c1.O=C(O)C(F)(F)F | 91% | 87% | 33%
CC(=O)Nc1ccc(C(=O)Nc2cccc(-c3ccc(-c4nc5cc(C(F)(F)F)ccc5[nH]4)cc3)c2)cn1 | 100% | 100% | 46%
O=C(c1ccccc1)N1COCC(CCN2CCC(N3CCCC3)CC2)(c2ccc(Cl)c(Cl)c2)C1 (stereo not drawn) | 83% | 9% | 18%
COCCN1CCC(CNCC(C)(C)c2nc(-c3ccc(Cl)c(O)c3)c(-c3ccncc3)[nH]2)CC1.Cl | 100% | 2% | 0%
CCc1ccc(C2CCN(CCCCNC(=O)c3ccc(NC(=O)c4ccc(Cl)cc4)cc3)CC2)cc1 | 100% | 63% | 15%
O=S(=O)(c1c(Cl)cc(Cl)cc1Cl)N1CCCCC(c2ccc(F)c(F)c2)=N1 | 87% | 65% | 5%
FC(F)(F)c1ccc2[nH]ccc(=NN=Cc3ccc(Cl)cc3)c2c1 | 100% | 53% | 5%
Cl.c1ccc(-c2cc(NCCNc3cc(-c4ccccc4)nc4ccccc34)c3ccccc3n2)cc1 | 99% | 11% | 0%
O=C(NCCCCN1CCC(c2nc3ccccc3s2)CC1)c1cc2ccccc2[nH]1 | 86% | 64% | 43%
O=C(Nc1ccc(Br)cc1)N(CCN1CCOCC1)CC(O)COCc1ccc(Cl)c(Cl)c1.O=C(O)C(F)(F)F (stereo not drawn) | 94% | 52% | 16%
Cn1c(N)c(C(=O)CSc2nnc(-c3cccs3)n2Cc2ccccc2)c(=O)n(C)c1=O | 85% | 68% | 0%
O=C(O)C(F)(F)F.Oc1ccc(CCNc2nc(NCc3ccccc3-c3ccc(C(F)(F)F)cc3)nc(NC3CCNCC3)n2)cc1 | 97% | 2% | 12%
NC(=O)C1CCN(Cc2ccc(-c3cccc(-c4nc5cc(F)ccc5[nH]4)c3)cc2)CC1.O=C(O)C(F)(F)F | 90% | 3% | 10%
COc1ccc2nccc(N3CCC(SCCNS(=O)(=O)c4ccc5c(c4)OCCO5)C3)c2n1.Cl (stereo not drawn) | 94% | 87% | 36%
O=C(O)C(F)(F)F.O=[N+]([O-])c1cccc(CNCC2CCN(CCc3ccccc3)CC2)c1 | 98% | 11% | 15%
O=C(Nc1ccc(-c2nc3cc4ccccc4cc3[nH]2)cc1)c1cccc(Br)c1 | 100% | 89% | 50%
Nc1ccc(-c2ccc3ccnc(N)c3c2)cn1.O=C(O)C(F)(F)F | 100% | 100% | 43%
O=C(NCCCCN1CCN(c2cccc(Cl)c2Cl)CC1)c1ccc2c(c1)CCN(C1CCC1)CC2 | 95% | 31% | 97%
CCCCCn1c(Sc2ccc(C#N)c([N+](=O)[O-])c2)nnc1-c1ccccc1 | 93% | 15% | 22%
